Assay results from PubChem BioAssay AID1159580 (chemical genetic matrix, 2015).
About 2,000 (36%) of roughly 5,500 compounds were called active. Another 18% or so got no clear call; they are omitted. The list shows a part of the results. Unmarked numbers belong to inactive results. No stated cut-off is given here; in the data, active means normalized growth mostly below about 0.91 (no sharp cut-off); inconclusive means no clear call, values can overlap the other calls; inactive means mostly above about 0.92.

Assay: chemical genetic growth profiling, strain panel (AID 1159580);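 further: tested at 20 µM; growth read once vehicle control cultures reached saturation at 30 °C; 1 = growth at the plate median or of vehicle wells; lower values mean less growth of the strain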
Settings: S. cerevisiae deletion strains, growth OD
[1] = locus YHR030C, strain SLT2, active compounds read low
[2] = locus YAL013W, strain DEP1, active compounds read low
[3] = locus YJR075W, strain HOC1, active compounds read low
[4] = locus YNL153C, strain GIM3, active compounds read low
[5] = locus YNL322C, strain KRE1, active compounds read low
[6] = locus YPL055C, strain LGE1, active compounds read low

With `CN[C@H]1CC[C@@H](c2ccc(Cl)c(Cl)c2)c2ccccc21` the normalized growth (locus YAL021C, strain ccr4, active compounds read low) was 0.529 (active), the normalized growth (locus YAL026C, strain drs2, active compounds read low) was 0.0645 (active) and the normalized growth (locus YAL030W, strain snc1, active compounds read low) was 0.985. For the same molecule, the normalized growth (locus YBL061C, strain skt5, active compounds read low) was 0.864 (active), the normalized growth (locus YBR009C, strain hhf1, active compounds read low) was 0.82 (active) and the normalized growth (locus YBR023C, strain chs3, active compounds read low) was 0.858 (active). For the same molecule, the normalized growth (locus YBR171W, strain sec66, active compounds read low) was 1.01, the normalized growth (locus YBR231C, strain swc5, active compounds read low) was 0.89 (active) and the normalized growth (locus YBR279W, strain paf1, active compounds read low) was 0.905 (active). The normalized growth (locus YCL011C, strain gbp2, active compounds read low) was 0.919, the normalized growth (locus YCL016C, strain dcc1, active compounds read low) was 0.866 (active) and the normalized growth (locus YCL061C, strain MRC1, active compounds read low) was 0.956. It also gave a normalized growth (locus YCL069W, strain vba3, active compounds read low) of 0.968, a normalized growth (locus YCR088W, strain abp1, active compounds read low) of 0.964 and a normalized growth (locus YDL005C, strain med2, active compounds read low) of 1.07. The normalized growth (locus YDL040C, strain nat1, active compounds read low) was 1.02, the normalized growth (locus YDR001C, strain nth1, active compounds read low) was 1.02 and the normalized growth (locus YDR069C, strain doa4, active compounds read low) was 0.639 (active). For the same molecule, the normalized growth (locus YDR137W, strain rgp1, active compounds read low) was 1.29 [resistant] (active), the normalized growth (locus YDR159W, strain sac3, active compounds read low) was 1.05 and the normalized growth (locus YDR195W, strain ref2) was 1.47 [resistant] (active). The normalized growth (locus YDR297W, strain sur2, active compounds read low) was 0.976, the normalized growth (locus YDR334W, strain swr1, active compounds read low) was 1.04 and the normalized growth (locus YDR335W, strain msn5, active compounds read low) was 0.849 (active). The normalized growth (locus YDR392W, strain spt3, active compounds read low) was 0.939, the normalized growth (locus YEL003W, strain gim4, active compounds read low) was 0.898 (active) and the normalized growth (locus YEL037C, strain rad23, active compounds read low) was 0.953. For the same molecule, the normalized growth (locus YEL061C, strain CIN8 (second series), active compounds read low) was 1, the normalized growth (locus YER015W, strain faa2, active compounds read low) was 0.634 (active) and the normalized growth (locus YER016W, strain bim1, active compounds read low) was 0.986. The normalized growth (locus YER111C, strain swi4, active compounds read low) was 1.01, the normalized growth (locus YER155C, strain BEM2 (second series), active compounds read low) was 1.01 and the normalized growth (locus YFR010W, strain ubp6, active compounds read low) was 0.605 (active). For the same molecule, the normalized growth (locus YGL167C, strain pmr1, active compounds read low) was 1.04, the normalized growth (locus YGL173C, strain kem1, active compounds read low) was 0.799 (active) and the normalized growth (locus YGL227W, strain vid30, active compounds read low) was 1.02. For the same molecule, the normalized growth (locus YGL240W, strain doc1, active compounds read low) was 1.06, the normalized growth (locus YGL253W, strain hxk2, active compounds read low) was 0.859 (active) and the normalized growth (locus YHR013C, strain ard1, active compounds read low) was 0.677 (active). For the same molecule, the normalized growth (locus YHR027C, strain rpn1, active compounds read low) was 0.817 (active), the normalized growth [1] was 0.859 and the normalized growth (locus YHR079C, strain IRE1, active compounds read low) was 0.959. For the same molecule, the normalized growth (locus YHR142W, strain chs7, active compounds read low) was 0.77 (active), the normalized growth (locus YJL092W, strain hpr5, active compounds read low) was 0.945 and the normalized growth (locus YJL095W, strain BCK1 (second series), active compounds read low) was 0.0692 (active). For the same molecule, the normalized growth (locus YJL095W, strain BCK1, active compounds read low) was 0.935, the normalized growth (locus YJL115W, strain asf1, active compounds read low) was 1.03 and the normalized growth (locus YJL129C, strain trk1, active compounds read low) was 0.794 (active). The normalized growth (locus YJL154C, strain vps35, active compounds read low) was 1.02, the normalized growth (locus YJL164C, strain tpk1, active compounds read low) was 0.855 (active) and the normalized growth (locus YJL166W, strain qcr8, active compounds read low) was 0.862 (active). The normalized growth (locus YJR066W, strain TOR1, active compounds read low) was 0.929, the normalized growth (locus YKL160W, strain elf1, active compounds read low) was 0.931 and the normalized growth (locus YKR026C, strain gcn3, active compounds read low) was 0.999. The normalized growth (locus YKR091W, strain srl3, active compounds read low) was 1.02, the normalized growth (locus YLL001W, strain dnm1, active compounds read low) was 0.929 and the normalized growth (locus YLL026W, active compounds read low) was 0.942. For the same molecule, the normalized growth (locus YLL041C, strain sdh2, active compounds read low) was 1.01, the normalized growth (locus YLR027C, strain aat2, active compounds read low) was 0.921 (active) and the normalized growth (locus YLR113W, strain HOG1, active compounds read low) was 0.936. The normalized growth (locus YLR221C, strain rsa3, active compounds read low) was 0.9 (active), the normalized growth (locus YLR258W, strain gsy2, active compounds read low) was 0.932 and the normalized growth (locus YLR262C, strain YPT6 (second series), active compounds read low) was 1.02. For the same molecule, the normalized growth (locus YLR320W, strain mms22, active compounds read low) was 0.805 (active), the normalized growth (locus YLR342W, strain FKS1, active compounds read low) was 0.647 (active) and the normalized growth (locus YLR357W, strain rsc2, active compounds read low) was 1.17 [resistant] (active). For the same molecule, the normalized growth (locus YLR370C, strain arc18, active compounds read low) was 0.703 (active), the normalized growth (locus YLR384C, strain iki3, active compounds read low) was 1.02 and the normalized growth (locus YML120C, strain ndi1, active compounds read low) was 0.983. The normalized growth (locus YMR058W, strain fet3, active compounds read low) was 0.661 (active), the normalized growth (locus YMR125W, strain sto1, active compounds read low) was 0.943 and the normalized growth (locus YMR129W, active compounds read low) was 1.03. For the same molecule, the normalized growth (locus YMR205C, strain PFK2, active compounds read low) was 0.866 (active), the normalized growth (locus YMR231W, strain pep5, active compounds read low) was 0.0786 (active) and the normalized growth (locus YNL071W, strain lat1, active compounds read low) was 0.847 (active). The normalized growth (locus YNL183C, strain NPR1, active compounds read low) was 0.954, the normalized growth (locus YNL209W, strain ssb2, active compounds read low) was 0.846 (active) and the normalized growth (locus YNL248C, strain rpa49, active compounds read low) was 0.935. For the same molecule, the normalized growth (locus YNL322C, strain KRE1 (second series), active compounds read low) was 1.08, the normalized growth (locus YNR049C, strain mso1, active compounds read low) was 0.996 and the normalized growth (locus YOR001W, strain rrp6, active compounds read low) was 0.928. For the same molecule, the normalized growth (locus YOR070C, strain gyp1, active compounds read low) was 0.817 (active), the normalized growth (locus YOR080W, strain dia2, active compounds read low) was 0.982 and the normalized growth (locus YOR083W, strain WHI5, active compounds read low) was 0.824 (active). The normalized growth (locus YOR106W, strain vam3, active compounds read low) was 0.622 (active), the normalized growth (locus YOR231W, strain MKK1, active compounds read low) was 0.988 and the normalized growth (locus YOR265W, strain rbl2, active compounds read low) was 0.953. The normalized growth (locus YOR270C, strain vph1, active compounds read low) was 0.348 (active), the normalized growth (locus YOR290C, strain snf2, active compounds read low) was 0.852 (active) and the normalized growth (locus YPL051W, strain arl3, active compounds read low) was 0.776 (active). The normalized growth (locus YPL078C, strain atp4, active compounds read low) was 0.922, the normalized growth (locus YPL106C, strain sse1, active compounds read low) was 1.03 and the normalized growth (locus YPL240C, strain hsp82, active compounds read low) was 1.01. It also gave a normalized growth (locus YPL256C, strain CLN2, active compounds read low) of 0.969.
`CN[C@@H]1C[C@@H](c2ccc(Cl)c(Cl)c2)c2ccccc21` showed a normalized growth [2] of 0.923, a normalized growth (locus YAL040C, strain CLN3, active compounds read low) of 1.02 and a normalized growth (locus YCL061C, strain MRC1 (second series), active compounds read low) of 0.942. The normalized growth (locus YDR363W, strain ESC2, active compounds read low) was 0.865 (active), the normalized growth (locus YER002W, strain NOP16, active compounds read low) was 1.06 and the normalized growth [3] was 0.958. For the same molecule, the normalized growth [4] was 0.663 (active), the normalized growth (locus YNL175C, strain NOP13, active compounds read low) was 1 and the normalized growth (locus YNL197C, strain WHI3, active compounds read low) was 1.01. For the same molecule, the normalized growth (locus YNL224C, strain SQS1, active compounds read low) was 1.07, the normalized growth [5] was 0.738 (active) and the normalized growth (locus YOR083W, strain WHI5 (second series), active compounds read low) was 0.826 (active). The normalized growth [6] was 0.927.
Work on `O=C1CC(=O)CC(c2ccc(Cl)c(Cl)c2)C1` yielded a normalized growth [2] of 0.982, a normalized growth (locus YBR229C, strain ROT2, active compounds read low) of 0.998 and a normalized growth (locus YDL101C, strain DUN1, active compounds read low) of 1.02. For the same molecule, the normalized growth (locus YDR150W, strain NUM1, active compounds read low) was 1.04, the normalized growth (locus YEL061C, strain CIN8, active compounds read low) was 0.978 and the normalized growth (locus YGR078C, strain PAC10, active compounds read low) was 0.997. The normalized growth [1] was 1.04, the normalized growth (locus YHR087W, strain rtc3, active compounds read low) was 0.98 and the normalized growth (locus YJR043C, strain POL32, active compounds read low) was 1.01. The normalized growth [3] was 1.01, the normalized growth (locus YKL190W, strain CNB1, active compounds read low) was 0.998 and the normalized growth (locus YLR039C, strain RIC1, active compounds read low) was 0.959. It also gave a normalized growth (locus YLR058C, strain SHM2 (second series), active compounds read low) of 0.985, a normalized growth (locus YLR085C, strain ARP6, active compounds read low) of 0.983 and a normalized growth (locus YLR262C, strain YPT6, active compounds read low) of 0.949. For the same molecule, the normalized growth (locus YML094W, strain GIM5, active compounds read low) was 0.99, the normalized growth (locus YMR219W, strain ESC1, active compounds read low) was 0.991 and the normalized growth (locus YMR263W, strain SAP30, active compounds read low) was 1.01. It also gave a normalized growth (locus YMR307W, strain GAS1, active compounds read low) of 1.02, a normalized growth [4] of 0.997 and a normalized growth (locus YNL298W, strain CLA4 (second series), active compounds read low) of 1. For the same molecule, the normalized growth [5] was 0.976, the normalized growth (locus YNR030W, strain Alg12, active compounds read low) was 1 and the normalized growth [6] was 1.15. For the same molecule, the normalized growth (locus YPL241C, strain CIN2, active compounds read low) was 1.01 and the normalized growth (locus YPR135W, strain CTF4, active compounds read low) was 1.22.
